Results on 40 compounds are retold here after PubChem BioAssay (NCATS).

Structures are written as SMILES. “And” between values parts separate entries of the source, which are not always exact repeats. Equal values may be shown once. Inconclusive results are not listed. A number with no mark means an inactive call. The source made the active and inactive calls. Calls follow the shape of the dose curve; as a rule, active = well fitted inhibition curve with a large enough effect in the signal ratio, with a control signal flat (not every such curve was filed as active); inconclusive = small, poorly fitted or top-dose-only effect, or effect the other way, or a change in a side signal; inactive = no such curve, though single readings can be large or run the other way; the % refers to the signal ratio.
% is scaled to controls: 0 for no effect and ±100 for the full control effect.

Sequence of Retinoic acid receptor RXR-alpha (Homo sapiens) (P19793 whole entry, looked up): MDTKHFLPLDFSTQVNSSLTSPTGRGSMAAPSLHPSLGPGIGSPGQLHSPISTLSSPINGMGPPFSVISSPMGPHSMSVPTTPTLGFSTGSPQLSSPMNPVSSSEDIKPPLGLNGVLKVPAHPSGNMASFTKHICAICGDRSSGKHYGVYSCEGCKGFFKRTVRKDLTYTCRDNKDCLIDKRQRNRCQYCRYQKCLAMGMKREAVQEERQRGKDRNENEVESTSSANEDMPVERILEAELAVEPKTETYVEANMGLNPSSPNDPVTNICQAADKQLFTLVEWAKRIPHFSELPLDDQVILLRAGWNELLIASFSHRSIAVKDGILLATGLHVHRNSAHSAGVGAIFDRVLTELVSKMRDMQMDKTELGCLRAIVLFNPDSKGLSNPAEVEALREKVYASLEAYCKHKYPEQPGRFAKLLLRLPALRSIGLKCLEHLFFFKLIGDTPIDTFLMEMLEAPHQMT

This test addresses Retinoic acid receptor RXR-alpha (Homo sapiens) (UniProt P19793). Kind of test: qHTS assay for small molecule antagonists of retinoid X receptor alpha signaling (AID 588546). Particulars: HEK293T RXRa-UAS-bla, beta-lactamase ratio, antagonist mode. An excerpt:
NIH Chemical Genomics Center [NCGC] U.S. Environmental Protection Agency [EPA] National Institutes of Environmental Health Sciences [NIEHS] National Toxicology Program [NTP] NCGC Assay Overview The Retinoid X receptor (RXR), a nuclear hormone receptor is expressed in liver, spleen, placenta, epidermis, central nervous system. These receptors are able to form homo and heterodimers with other nuclear receptors and due to this heterodimerizing ability, RXR functions as master regulators producing diverse physiological effects. Three subtypes of RXR exist; alpha, beta and gamma. Retinoid X receptor alpha (RXR-alpha) has potential roles in metabolic signaling pathways, skin alopecia, dermal cysts, cardiac development, insulin sensitization etc. Therefore screening environmental chemicals on RXR-alpha signaling can be used for the studies focused on such therapeutic applications.
NCGC Assay Protocol Summary Using a beta-lactamase reporter-gene under control of Retinoid X receptor--alpha (RXR-alpha) response element, a cell-based assay [GeneBLAzer (RXR-alpha -UAS-bla assay developed by Invitrogen] was used to measure RXR-alpha ligands signaling. GeneBLAzer RXR-alpha -UAS-bla HEK293T cells were used with assay medium containing 2% charcoal-stripped FBS. The assay was performed in clear bottom black Greiner 1536-well plates. Library compounds were measured for their ability to inhibit the reporter gene activity. Compounds were screened in a titration series in 1536-well format. The fluorescence intensity (405 nm excitation, 460/530 nm emission) was measured using an EnVision plate reader. Data was normalized relative to 9-cis-retinoic acid control (500 nM, 100%), and DMSO only wells (basal, 0%). Concentration-response titration points for each compound were fitted to the Hill equation yielding concentrations of half-maximal inhibition (IC50) and maximal response (efficacy) values. qHTS protocol for RXR-alpha beta-lactamase assay in antagonist mode [Step] [Parameter] [Value] [Description] 1. Reagent; 5 uL; 2500 cells/well 2. Incubation; 37 C for 4 hrs 3. Compounds; 23 nL; 0.59 nM to 92 uM 4. Controls (DMSO); 23 nL 5. Agonist (Stimulator); 1uL; 9-cis-retinoic acid at 500 nM and 100 nM final concentrations 6. Incubation; 37 C for 18 hrs 7. Detection reagent; 1 uL of CCF4-dye 8. Incubation; RT for 2 hrs 9. Detection; Fluorescence; Envision plate reader
In the case of `N#Cc1c(Cl)c(Cl)c(Cl)c(C#N)c1Cl`, the Potency was 7.08 µM (active). On to `Clc1ccc([C@]2(Cn3cncn3)C[C@@H](Br)CO2)c(Cl)c1`, for which the max response is -12.9% and -9.53%. Still for that read-out and setting: the result for `O=[N+]([O-])Nc1nccn1Cc1ccc(Cl)nc1` reads 5.37%; that for `C=CC(=O)OCCCCCC(C)C`, -5.23%; that for `CCCCC(C#N)(Cn1cncn1)c1ccc(Cl)cc1` (stereo not given), 3.27% and 4.81%.

As to `Nc1nc(N)nc(Cl)n1`, the max response was -8.75% and -3.8% and 6.06%. `C=CC(=O)NCO`: the max response was 4.89% and 0.243%. Regarding `O=C(O)COc1ccc(Cl)cc1`, the max response is -13.3%. Regarding `CC(C)(C)[C@@H](O)/C(=C\c1ccc(Cl)cc1Cl)n1cncn1`, the Potency was 44.7 µM (active). In the case of `CCOP(=S)(OCC)SCSP(=S)(OCC)OCC`, the max response was -4.31%. Same read-out and setting: next, `CCS(=O)(=O)c1cccnc1S(=O)(=O)NC(=O)Nc1nc(OC)cc(OC)n1`: 8.72%; `CCCCCCCCCCCCCCC(Br)C(=O)O` (stereo not given): -14.5%. Still for that read-out and setting: the result for `CCCCC(CC)CO[N+](=O)[O-]` (stereo not given) reads 3.31%. For the compound `COP(=O)(OC)Oc1nc(Cl)c(Cl)cc1Cl`, the max response is 1.04%. Consider `CCNc1nc(NCC)nc(SC)n1`, for which the max response is -3.26%. On the same count and under the same terms, next, `COc1nn(C(=O)NS(=O)(=O)c2ccccc2OC(F)(F)F)c(=O)n1C`: -13.4%; `CCNc1nc(NC(C)C)nc(OC)n1`: 2.56%; `CC(C)=CC1C(C(=O)OCc2coc(Cc3ccccc3)c2)C1(C)C` (stereo not given): 3.05%. Still for that read-out and setting: next, `C/C=C(\C)C(=O)O[C@H]1C[C@@H](OC(C)=O)[C@@]2(C(=O)OC)CO[C@H]3[C@@H](O)[C@@](C)([C@]45O[C@@]4(C)[C@H]4C[C@@H]5O[C@@H]5OC=C[C@@]54O)[C@H]4[C@]1(CO[C@]4(O)C(=O)OC)[C@@H]32`: 9.93%. With `COC(=O)/C=C(\C)OP(=O)(OC)OC`, the max response was -10.3%. On the same count and under the same terms, the result for `CCCCOC(=O)c1ccccc1C(=O)O` reads 13.7%. Still for that read-out and setting: next, `Clc1ccc(C2(Cn3cncn3)CC(Br)CO2)c(Cl)c1` (stereo not given): -17.6%; `Cc1c(COC(=O)C2C(/C=C(\Cl)C(F)(F)F)C2(C)C)cccc1-c1ccccc1` (stereo not given): -11.6%; `C=CCOC(=O)C(C)(C)OC(=O)c1cc(-n2c(=O)cc(C(F)(F)F)n(C)c2=O)ccc1Cl`: 23.7%. The same measure, in the same setting: the result for `N#CCNC(=O)c1cnccc1C(F)(F)F` reads -7.71%; that for `NS(=O)(=O)C(F)(F)C(F)(F)C(F)(F)C(F)(F)C(F)(F)C(F)(F)C(F)(F)C(F)(F)F`, -55.1%.

For `CCOP(=O)(OCC)SCSP(=S)(OCC)OCC`, the max response was -11.3%. For the compound `CCCCOC(=O)[C@@H](C)Oc1ccc(Oc2ccc(C#N)cc2F)cc1`, the max response was 12.7%.

As for `CC(C)(C#N)N=NC(C)(C)C#N`, the max response was -0.927%. With `COC(=O)NS(=O)(=O)c1ccc(N)cc1`, the max response is -10.8% and -3.57%. Regarding `CN1COCN(Cc2cnc(Cl)s2)/C1=N\[N+](=O)[O-]`, the max response was 2.74%. On the same count and under the same terms, the result for `CN(C)P(=O)(N(C)C)N(C)C` reads -0.0212%. On the same count and under the same terms, the result for `Cc1cc(Cl)ccc1N=CN(C)C` reads -16.2%; that for `CCSCCSP(=O)(OC)OC`, -0.524%; that for `O=[N+]([O-])c1ccc(Oc2ccc(C(F)(F)F)cc2[N+](=O)[O-])cc1`, 0.243%. Still for that read-out and setting: next, `CC(Oc1ccc(Cl)cc1Cl)C(=O)O` (stereo not given): 1.72%; `CNC(=O)O/N=C(\C)SC`: 8.15%; `Cc1ccccc1C(=O)Nc1cccc(OC(C)C)c1`: -11.3%. Take `FC(F)(F)c1ccc(Cl)cc1`: the max response was -8.02%.

Consider `Cc1nc(N(C)C)nc(OC(=O)N(C)C)c1C`, for which the max response was 5.66%.
